64 compounds from the antibiotic and cytotoxicity screens of Wong et al. (2023) can be followed below.

SMILES strings stand for the structures. About 3,300 (8.5%) of roughly 39,000 compounds were called active. Many of the other results were omitted from the sample, so actives are more common in it than they were.

The assay concerns HepG2. Description: cytotoxicity call (relative viability < 0.9). As to conditions: 10 µM.
As to `C[C@@H]1CN([C@@H](C)CO)C(=O)c2cccc(NS(C)(=O)=O)c2O[C@H]1CN(C)C(=O)Nc1ccc2c(c1)OCO2`, the cytotoxicity call was “inactive”.

Consider `CN1CCN2c3ccccc3Cc3ccccc3C2C1.Cl` (stereo unspecified), for which the cytotoxicity call was “inactive”.

Consider `O=C1N[C@@H](CC(=O)N2CCN(CCc3ccncc3)CC2)C(=O)Nc2ccccc21`, for which the cytotoxicity call was “inactive”.

In the case of `COc1cccc(S(=O)(=O)N(C)C[C@@H]2OCc3cnnn3CCCC(=O)N([C@@H](C)CO)C[C@@H]2C)c1`, the cytotoxicity call was “inactive”.

Turning to `C[C@@H]1CCCCO[C@@H](CN(C)C(=O)Nc2ccccc2)[C@@H](C)CN([C@H](C)CO)C(=O)c2cc(NC(=O)CCCCCC(=O)Nc3ccccc3N)ccc2O1`, the cytotoxicity call was “inactive”.

As for `C[C@H]1CN([C@@H](C)CO)C(=O)c2cc(NC(=O)Nc3ccccc3)ccc2O[C@@H]1CN(C)Cc1ccc(Oc2ccccc2)cc1`, the cytotoxicity call is “active”.

Take `O=C(C[C@H]1C=C[C@@H](NS(=O)(=O)c2ccc(F)cc2)[C@@H](CO)O1)NCc1ccc(Cl)c(Cl)c1`: the cytotoxicity call is “inactive”.

In the case of `COc1ccc(S(=O)(=O)N(C)C[C@@H]2Oc3ccc(NS(=O)(=O)c4ccccc4)cc3C(=O)N([C@@H](C)CO)C[C@@H]2C)cc1`, the cytotoxicity call is “inactive”.

Consider `COCC(=O)N1C[C@@H](C)[C@@H](OC)CN(C)C(=O)c2cc(NC(=O)c3cc(C)on3)ccc2OC[C@@H]1C`, for which the cytotoxicity call was “inactive”.

On to `COc1ccc(CN(C)C[C@@H]2OCCCC[C@@H](C)Oc3ccc(NS(=O)(=O)c4ccc(F)cc4)cc3C(=O)N([C@@H](C)CO)C[C@H]2C)cc1`, for which the cytotoxicity call was “inactive”.

Regarding `C[C@@H]1CCCCO[C@@H](CN(C)S(=O)(=O)c2ccc(F)cc2)[C@H](C)CN([C@@H](C)CO)C(=O)c2cc(NS(=O)(=O)c3ccc(Cl)cc3)ccc2O1`, the cytotoxicity call was “inactive”.

Regarding `C[C@@H]1CN([C@H](C)CO)C(=O)c2cc(NC(=O)Nc3ccccc3)ccc2O[C@@H]1CN(C)Cc1ccc(C(F)(F)F)cc1`, the cytotoxicity call was “inactive”.

Consider `COc1ccccc1C#Cc1ccc2c(c1)O[C@H](CN(C)Cc1ccncc1)[C@H](C)CN([C@H](C)CO)S2(=O)=O`, for which the cytotoxicity call is “active”.

As for `CN1C(=O)c2cc(NC(=O)c3cccs3)ccc2OC[C@@H]2O[C@@H](CC(=O)NCC(F)(F)F)CC[C@@H]21`, the cytotoxicity call was “inactive”.

On to `C[C@H]1CN([C@@H](C)CO)C(=O)c2cc(NC(=O)CCCCCC(=O)Nc3ccccc3N)ccc2O[C@@H]1CN(C)CC1CCCCC1`, for which the cytotoxicity call is “inactive”.

Turning to `COc1ccc(NC(=O)Nc2ccc3c(c2)C(=O)N([C@@H](C)CO)C[C@@H](C)[C@@H](CN(C)Cc2ccc(C(F)(F)F)cc2)OCCCC[C@H](C)O3)cc1`, the cytotoxicity call was “active”.

Regarding `COc1ccc2cc1Oc1ccc(cc1)CC1c3cc(c(OC)cc3CCN1C)Oc1c(OC)c(OC)cc3c1C(C2)N(C)CC3` (stereo unspecified), the cytotoxicity call is “inactive”.

For `CC[C@@]1(O)C[C@H](O[C@H]2C[C@H](N(C)C)[C@H](O[C@H]3C[C@H](O)[C@H](O[C@H]4CCC(=O)[C@H](C)O4)[C@H](C)O3)[C@H](C)O2)c2c(cc3c(c2O)C(=O)c2c(O)cccc2C3=O)[C@H]1C(=O)OC`, the cytotoxicity call was “active”.

As to `C[C@@H]1CCCCO[C@@H](CN(C)C(=O)NC2CCCCC2)[C@@H](C)CN([C@H](C)CO)C(=O)c2cc(NC(=O)Nc3ccc(C(F)(F)F)cc3)ccc2O1`, the cytotoxicity call is “active”.

As to `C[C@H]1CN([C@@H](C)CO)C(=O)Cc2cc(NC(=O)CCN3CCOCC3)ccc2O[C@H]1CN(C)Cc1ccc(C(=O)Nc2ccccc2N)cc1`, the cytotoxicity call was “inactive”.

Consider `C[C@H](N[P@@](=O)(OC[C@H]1O[C@@H](n2ccc(N)nc2=O)C(F)(F)[C@@H]1O)Oc1ccccc1)C(=O)OCc1ccccc1`, for which the cytotoxicity call is “inactive”.

Consider `C[C@@H]1CN([C@H](C)CO)C(=O)c2cc(NC(=O)Nc3ccccc3)ccc2O[C@@H]1CN(C)Cc1ccc(-c2ccccc2)cc1`, for which the cytotoxicity call is “active”.

For the compound `COc1ccc(NC(=O)Nc2ccc3c(c2)C(=O)N([C@@H](C)CO)C[C@@H](C)[C@H](CN(C)Cc2ccc4c(c2)OCO4)OCCCC[C@@H](C)O3)cc1`, the cytotoxicity call was “inactive”.

Take `COc1cc(C(=O)O[C@H]2CC[C@@]3(C)[C@@H]4CC[C@H]5[C@]6(O)C[C@H](O)[C@@]7(O)[C@@H](CN8C[C@@H](C)CC[C@H]8[C@@]7(C)O)[C@]6(O)C[C@@]53O[C@@]24O)cc(OC)c1OC`: the cytotoxicity call was “inactive”.

Regarding `C[C@@H]1CCCCO[C@H](CN(C)Cc2ccc(Cl)c(Cl)c2)[C@@H](C)CN([C@H](C)CO)C(=O)c2cc(NS(=O)(=O)c3ccc(F)cc3)ccc2O1`, the cytotoxicity call is “inactive”.

As to `CC(C)NC(=O)Nc1ccc2c(c1)C(=O)N([C@@H](C)CO)C[C@@H](C)[C@@H](CN(C)C(=O)Nc1ccccc1)OCCCC[C@H](C)O2`, the cytotoxicity call was “inactive”.

As for `COc1ccc([Si](C)(C)[C@@H]2[C@@H](CC(=O)N3Cc4ccccc4C[C@H]3CO)O[C@]3(C(=O)N(C)c4c(Br)cc(C)cc43)[C@H]2C)cc1`, the cytotoxicity call is “inactive”.

Regarding `O=C(C[C@@H]1C[C@@H]2c3cc(NC(=O)c4ccc5c(c4)OCO5)ccc3O[C@@H]2[C@H](CO)O1)NCc1ccc(Oc2ccccc2)cc1`, the cytotoxicity call is “active”.

Regarding `C[C@@H]1CN([C@H](C)CO)C(=O)Cc2cc(NC(=O)CCC(F)(F)F)ccc2O[C@@H]1CN(C)Cc1ccc(Oc2ccccc2)cc1`, the cytotoxicity call was “active”.

`C[C@@H]1CN([C@@H](C)CO)C(=O)c2cc(NS(=O)(=O)c3ccc(Cl)cc3)ccc2O[C@@H](C)CCCCO[C@H]1CN(C)S(=O)(=O)c1ccccc1`: the cytotoxicity call is “inactive”.

As to `C[C@@H]1CN([C@H](C)CO)C(=O)c2cc(NC(=O)Nc3ccc(C(F)(F)F)cc3)ccc2O[C@@H]1CN(C)C(=O)Nc1ccc2c(c1)OCO2`, the cytotoxicity call is “inactive”.

For the compound `O=C(Nc1cc(C(=O)Nc2ccc(S(=O)(=O)O)cc2S(=O)(=O)O)cc(C(=O)Nc2ccc(S(=O)(=O)O)cc2S(=O)(=O)O)c1)Nc1cc(C(=O)Nc2ccc(S(=O)(=O)O)cc2S(=O)(=O)O)cc(C(=O)Nc2ccc(S(=O)(=O)O)cc2S(=O)(=O)O)c1`, the cytotoxicity call is “inactive”.

As for `C[C@H](CO)N1C[C@H](C)[C@@H](CN(C)S(=O)(=O)c2cn(C)cn2)Oc2ccc(N(C)C)cc2CC1=O`, the cytotoxicity call was “inactive”.

For `C[C@H](CO)N1C[C@H](C)[C@H](CN(C)Cc2ccc(-c3ccccc3)cc2)Oc2ccc(NS(=O)(=O)c3ccc(F)cc3)cc2C1=O`, the cytotoxicity call was “inactive”.

For `Cc1ccc(-c2ccc3c(c2)O[C@@H](CN(C)C(=O)NC(C)C)[C@H](C)CN([C@@H](C)CO)S3(=O)=O)cc1`, the cytotoxicity call is “inactive”.

With `O=C(O)c1ccc(N[C@@H]2O[C@H](CO)[C@@H](O)[C@@H]2O)cc1`, the cytotoxicity call is “inactive”.

Take `CN(C)CCCN1C(=O)[C@@]2(Cc3ccccc31)c1ccccc1C(=O)N(Cc1ccccc1)[C@H]2c1ccc(CO)cc1`: the cytotoxicity call is “inactive”.

As for `C[C@@H]1CN([C@@H](C)CO)C(=O)Cc2cc(NS(C)(=O)=O)ccc2O[C@@H]1CN(C)Cc1ccc(C(=O)O)cc1`, the cytotoxicity call was “inactive”.

On to `C[C@@H]1CN([C@@H](C)CO)C(=O)c2cccc(NC(=O)c3ccc(-c4nccs4)cc3)c2O[C@@H]1CN(C)Cc1ccc(Cl)c(Cl)c1`, for which the cytotoxicity call was “active”.

On to `C[C@@H]1CN([C@H](C)CO)C(=O)Cc2cc(NC(=O)Nc3ccc(C(F)(F)F)cc3)ccc2O[C@H]1CN(C)C(=O)NC1CCCCC1`, for which the cytotoxicity call was “inactive”.

As to `Cc1noc(C)c1S(=O)(=O)Nc1ccc2c(c1)CC(=O)N([C@@H](C)CO)C[C@@H](C)[C@@H](CN(C)C(=O)NC1CCCCC1)O2`, the cytotoxicity call was “inactive”.

On to `COc1c2ccoc2c(OC)c2oc(=O)ccc12`, for which the cytotoxicity call is “active”.

Regarding `CONC(=O)Nc1ccc(-c2sc3c(c2CN(C)Cc2ccccc2)c(=O)n(-c2ccccc2)c(=O)n3Cc2c(F)cccc2F)cc1`, the cytotoxicity call was “inactive”.

In the case of `Cc1noc(C)c1NC(=O)N(C)C[C@@H]1OCCCC[C@H](C)Oc2ccc(NC(=O)c3ccccc3)cc2C(=O)N([C@@H](C)CO)C[C@@H]1C`, the cytotoxicity call was “inactive”.

As to `COc1ccc(S(=O)(=O)N2C[C@@H](O)COC[C@H]3O[C@H](CC(=O)NCCCN(C)C)CC[C@@H]32)cc1`, the cytotoxicity call was “inactive”.

`Cc1ccc(S(=O)(=O)N(C)C[C@H]2OCCCC[C@@H](C)Oc3ccc(NS(=O)(=O)c4ccc(Cl)cc4)cc3C(=O)N([C@H](C)CO)C[C@@H]2C)cc1`: the cytotoxicity call was “inactive”.

With `COc1ccc(S(=O)(=O)Nc2ccc3c(c2)C(=O)N([C@@H](C)CO)C[C@H](C)[C@H](CN(C)C(=O)Nc2ccc(C(F)(F)F)cc2)OCCCC[C@@H](C)O3)cc1`, the cytotoxicity call was “inactive”.

As to `C[C@@H]1CN([C@H](C)CO)S(=O)(=O)c2ccc(Br)cc2O[C@H]1CN(C)C(=O)Nc1ccccc1`, the cytotoxicity call was “inactive”.

For `CSCC[C@H](NC(=O)[C@H](Cc1ccc(OS(=O)(=O)O)cc1)NC(=O)[C@@H](N)CC(=O)O)C(=O)NCC(=O)N[C@@H](Cc1c[nH]c2ccccc12)C(=O)N[C@@H](CCSC)C(=O)N[C@@H](CC(=O)O)C(=O)N[C@@H](Cc1ccccc1)C(N)=O`, the cytotoxicity call is “active”.

Regarding `C[C@H]1CN([C@@H](C)CO)C(=O)c2cc(NC(=O)CCN3CCOCC3)ccc2O[C@@H]1CN(C)Cc1ccc(C(=O)O)cc1`, the cytotoxicity call was “inactive”.

For `C[C@@H]1CN([C@H](C)CO)C(=O)Cc2cc(NS(=O)(=O)c3cccs3)ccc2O[C@H]1CN(C)C(=O)Nc1cccc2ccccc12`, the cytotoxicity call was “inactive”.

Regarding `CCN1CCCC1CNC(=O)c1cc(S(=O)(=O)CC)c(N)cc1OC` (stereo unspecified), the cytotoxicity call is “active”.

As to `COc1ccc(NC(=O)Nc2ccc3c(c2)C(=O)N([C@H](C)CO)C[C@H](C)[C@@H](CN(C)Cc2ccccc2)OCCCC[C@@H](C)O3)cc1`, the cytotoxicity call was “inactive”.

Take `NCCC1=CSC2=NCCN12`: the cytotoxicity call was “inactive”.

In the case of `CC(C)C[C@H](N)C(=O)O`, the cytotoxicity call was “inactive”.

For `COc1ccc(CN(C)C[C@@H]2Oc3c(NC(=O)c4ccc(-c5nccs5)cc4)cccc3C(=O)N([C@H](C)CO)C[C@H]2C)cc1`, the cytotoxicity call is “active”.

Turning to `C[C@@H]1CN([C@H](C)CO)C(=O)Cc2cc(NC(=O)Cc3ccccc3)ccc2O[C@@H]1CN(C)Cc1ccc(Cl)c(Cl)c1`, the cytotoxicity call was “active”.

For the compound `C[C@@H]1CN([C@@H](C)CO)C(=O)c2cccc(NC(=O)c3ccncc3)c2O[C@@H]1CN(C)Cc1ccc2c(c1)OCO2`, the cytotoxicity call is “inactive”.

`Cc1ccc(-c2ncns2)cc1`: the cytotoxicity call is “inactive”.

As for `COc1ccc(CNC(=O)c2cc3c(c(-c4cccc(-c5cccc(C#N)c5)c4)n2)[C@@H](CCO)N([S@](=O)C(C)(C)C)C3)cc1`, the cytotoxicity call was “inactive”.

As to `C[C@@H]1CN([C@H](C)CO)C(=O)c2c(c3ccccc3n2C)-c2ccccc2CO[C@@H]1CN(C)Cc1cccc(O)c1`, the cytotoxicity call was “inactive”.

`CCS(=O)(=O)NCC[C@H]1CC[C@H](NC(=O)C2CC2)[C@H](CO)O1`: the cytotoxicity call is “inactive”.

In the case of `C[C@@H]1CN([C@@H](C)CO)C(=O)c2cccc(NC(=O)c3ccc(-c4nccs4)cc3)c2O[C@@H]1CN(C)Cc1ccc(Oc2ccccc2)cc1`, the cytotoxicity call is “inactive”.

In the case of `C[C@@H]1CN([C@@H](C)CO)C(=O)c2cc(N(C)C)ccc2O[C@H]1CN(C)S(=O)(=O)c1ccc(Cl)cc1`, the cytotoxicity call is “inactive”.
